Cycloheximide cs: counter-screen hit for Shiga toxin inhibitors, cycloheximide. max response, %. cell reporter, cycloheximide protein synthesis inhibition counterscreen. hit rate 12% among 300,000. AID 2314; in the data active means max response mostly above about 13%, no sharp cut-off; inactive means mostly below about 14%; further: read at 38.3 µM for the half of the compounds with a filed dose; 0% is about no effect
NS1 inh: influenza NS1 inhibition. Potency, µM (top dose mostly 46.1 µM), for inactives: at the top dose activity, positive = more growth. hit rate 0.4% among 270,000; calls by dose curve; further: potency means the concentration at half of the fitted maximal effect; actives are rising curves; nearly all actives have a fitted effect of over 50% in size
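Recovery from NS1-induced slow growth read by OD600 in budding yeast switched to galactose assay medium (pH 6.0, -URA) at 1:100 dilution. Compound 23 nl per well; the matching strain lacking NS1 serves as control.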
Shiga inhibitor: blocks Shiga toxin action in Vero cells; Vero cells, Shiga toxin protein synthesis inhibition reporter; inhibition, % at 38.7 µM; hit rate 9.2% among 290,000; in the data active means inhibition mostly above about 28%, no sharp cut-off; inactive means mostly below about 43%; further: 0% is about no effect
FBPA Giardia inh: Giardia lamblia aldolase inhibition. purified Giardia FBPA. A8B2U2. Potency, µM (series often up to 59.6 µM), for inactives: at the highest dose activity, negative = inhibition, most hits filed as inhibitors. hit rate 0.71% among 290,000. AID 2451; further: potency means the concentration at half of the fitted maximal effect; on the % scale 0 is the no-effect control and ±100 the full control effect; nearly all actives have a fitted effect of over 55% in size
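40 nM FBPA preincubated 10 min at RT with compound (up to 57.5 uM final), then substrate plus GAPDH/TPI/NAD/arsenate coupling and diaphorase/resazurin added. Fluorescence read after 20 min at RT, 525/598 nm.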
LmPK inhibitor: inhibitors of Leishmania mexicana pyruvate kinase | purified LmPK, Kinase-Glo ATP luminescence, 1 h | Potency, µM (highest dose often 57.5 µM), for the others: top-dose activity change, negative = inhibition, actives largely listed as inhibitors | hit rate 0.37% among 290,000 | AID 1721; further: potency means the concentration at half of the fitted maximal effect; on the % scale 0 is the no-effect control and ±100 the full control effect
Target sequence (Q27686 whole entry, looked up): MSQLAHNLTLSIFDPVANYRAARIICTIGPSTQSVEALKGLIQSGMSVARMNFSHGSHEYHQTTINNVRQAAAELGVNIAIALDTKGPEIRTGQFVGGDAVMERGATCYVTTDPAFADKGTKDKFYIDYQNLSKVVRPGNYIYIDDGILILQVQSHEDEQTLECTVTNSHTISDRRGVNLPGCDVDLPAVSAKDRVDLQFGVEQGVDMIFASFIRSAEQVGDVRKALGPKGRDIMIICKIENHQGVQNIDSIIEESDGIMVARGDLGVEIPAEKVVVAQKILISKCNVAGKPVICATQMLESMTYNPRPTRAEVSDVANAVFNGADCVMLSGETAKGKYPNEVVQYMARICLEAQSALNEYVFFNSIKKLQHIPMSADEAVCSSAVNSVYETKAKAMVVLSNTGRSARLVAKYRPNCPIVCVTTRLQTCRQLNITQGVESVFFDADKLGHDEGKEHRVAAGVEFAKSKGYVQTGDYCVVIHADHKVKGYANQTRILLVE
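Pyruvate kinase activity monitored as ATP production (luciferase luminescence). Conditions: 0.1 nM enzyme, 0.5 mM PEP, 0.1 mM ADP, 1 h, RT; normalized against uninhibited and no-enzyme wells.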
Starred values were filed as active, the others as inactive; u = inconclusive; x = no result given; + = active, no number; [ ] = remark or other dose. The list is not random: actives were taken first. Their share in the collection is about 14%. Unless noted, the call rests on the fitted dose curve; in most records, active means well fitted curve in the direction sought with a large enough effect; inconclusive means small, poorly fitted or top-dose-only effect, or another doubt; inactive means no such curve, though single readings can be large; an effect the other way counts as inactive or inconclusive.

SMILES	Cycloheximide cs	NS1 inh	Shiga inhibitor	FBPA Giardia inh	LmPK inhibitor
CCCc1ccc2oc(C(=O)N3CCC(COC)C3)c(C)c2c1 (configuration not stated)	32.8*	-34.1%	x	13.1%	0.0%
COc1ccc(-c2cc3nc(C)cc(-c4ccc(OC)cc4)n3n2)cc1	4.2	14.9%	x	3.0%	5.7%
O=C(O)c1ccc(-n2c(-c3ccc(Br)cc3)n[nH]c2=S)cc1	4.6	6.5%	-4.2	1.0%	7.08µM*
Cc1ccc(-c2cc3nc(C)cc(NCc4ccco4)n3n2)cc1	54.5*	-44.2%	58.9*	-17.9%	28.2µM*
C[N+](C)(C)CC(=O)N/N=C\c1c(O)ccc2ccccc12	x	-2.8%	x	x	x
CC(=O)c1cccc(OCc2cc(C(=O)NC3CCN(Cc4ccccc4)CC3)no2)c1	-3.1	-7.1%	-8.0	x	-9.8%
CC1CCCN(C(=O)CCNC(=O)Cn2cnc3ccccc3c2=O)C1 (configuration not stated)	-3.1	13.3%	-7.0	11.0%	3.8%
O=C(Nc1ccc(Cl)cc1Cl)c1ccc(Br)o1	43.9*	-35.4%	78.1*	6.3%	-4.9%
Clc1ccccc1CONc1ncnc2nonc12	30.6*	-18.9%	+	-1.0%	1.2%
COc1ccccc1/C=C/C(=O)NCC(=O)N1CCC(N(C)C2CCCC2)CC1	7.3	x	15.7	19.9%	-2.6%
COc1ccc(-n2c(-c3ccco3)n[nH]c2=S)cc1	-4.1	8.4%	42.6	2.0%	u
CCCC(=O)Nc1ccc2c(c1)Cc1ccccc1-2	28.5*	-29.5%	119.0*	1.8%	0.8%
CCOc1ccc(NC(=O)Cn2cc(C(=O)C3CC3)c3ccccc32)cc1	-4.2	-8.5%	21.2	3.1%	-2.7%
COc1ccc(C2=NO[C@@H]3C(=O)N(c4ccc5c(c4)OCCO5)C(=O)[C@H]23)cc1OC	37.6*	u	47.9*	-29.7%	-8.8%
COc1cccc(-c2cncnc2Nc2ccc(F)cc2)c1	x	x	x	-7.7%	x
CCCCC(=O)Nc1ccc(NC(=O)C2CC2)cn1	10.6	-4.8%	33.0	3.6%	0.5%
CC(=O)c1ccc(OCc2cc(C(=O)N3CCC[C@H]3CO)no2)cc1	11.0	-0.2%	17.4	x	-4.7%
CCc1ccccc1NC(=O)CCc1nc(-c2cccs2)no1	20.3	x	48.3*	5.3%	10.7%
COC(=O)c1ccccc1NC(=O)c1cc2ccccc2o1	16.6	-8.5%	39.7	5.7%	4.3%
S=c1[nH]nc(-c2ccco2)n1-c1cccc2ccccc12	-2.3	-22.1%	-1.8	-0.1%	7.94µM*
O=C(/C=C/c1cccs1)Nc1cccnc1	75.3*	-13.3%	124.0*	-10.8%	u
CN(C)S(=O)(=O)c1cccc(C(=O)Nc2ccccc2Cl)c1	13.7	-1.9%	24.7	8.1%	7.2%
S=C(c1ccc(Cl)cc1)N1CCOCC1	-5.2	-39.8%	-12.5	2.0%	2.5%
CC1CCCC(C)N1C(=O)COC(=O)CCC1CCCC1 (configuration not stated)	-4.3	-2.1%	-1.1	x	-0.2%
COc1ccc(-c2n[nH]c(=S)n2-c2ccc(C)cc2)cc1OC	-0.7	-13.9%	13.1	25.7%	14.1µM*
SMILES	Cycloheximide cs	NS1 inh	Shiga inhibitor	FBPA Giardia inh	LmPK inhibitor
COc1ccccc1NC(=O)CCc1nc(-c2ccccc2F)no1	15.8*	-6.5%	40.0	-2.0%	0.0%
O=C(NCCN1CCOCC1)c1cc(-c2ccc(O)cc2)on1	x	-17.1%	x	x	x
CCCC(=O)Nc1ccc(NC(=O)C2CC2)cn1	26.3*	11.3%	17.2	3.6%	-0.7%
S=c1[nH]nc(-c2ccc3c(c2)OCO3)n1-c1ccccc1	-3.9	29.4%	-8.0	11.5%	7.08µM*
CCCC(=O)Nc1ccc(C(=O)Nc2cccc(OC)c2)cc1	46.9*	28.3%	67.5*	-1.1%	-4.7%
CC#CCN1c2ccccc2[C@]23C[C@@H](C(=O)OC)N(S(=O)(=O)c4ccc(C#N)cc4)C2=NC(C(=O)OC)=C(C(=O)OC)[C@H]13	x	x	x	4.1%[12.9 µM]	0.6%[11.5 µM]
S=c1[nH]nc([C@@H]2C[C@H]2c2ccccc2)n1-c1ccccc1Cl	-1.0	-1.1%	-10.8	-1.2%	12.6µM*
Cn1cc(Cl)c(-c2nc3ccccc3[nH]2)n1	25.6*	-13.9%	70.7*	-5.3%	u
CCCc1ccc2oc(C(=O)N3CCN(c4cnccn4)CC3)c(C)c2c1	12.4*	-61.3%	5.6	x	0.1%
CN(C)S(=O)(=O)c1cccc(C(=O)Nc2cc(Cl)ccc2O)c1	39.7*	-57.0%	33.7	-9.9%	-1.5%
NCC[C@H](N)C(=O)O	x	-1.4%	x	x	x
CCCNC(=O)c1nn2cc(Br)cnc2c1Cl	20.1	x	-2.1	0.7%	10.0%
COc1ccccc1/C=C/C(=O)c1ccccc1	54.6*	-72.8%	68.6*	-10.5%	u
Cc1onc(-c2ccc3c(c2)OCO3)c1-c1ccc2[nH]ccc2c1	2.8	-88.5%	22.1*	-13.1%	5.6%
O=C(/C=C/Nc1ccc(Br)cc1F)c1ccco1	11.9	-34.6%	29.3	-5.2%	u
Cc1cc(S(=O)(=O)N2CCN(C(=O)CCC(=O)N3CCOCC3)CC2)ccc1Br	-1.0	-7.6%	-7.2	1.6%	3.2%
CCN(CC(=O)Nc1c(F)cccc1F)C(=O)CNC(=O)c1ccc(C)s1	51.2*	-35.0%	65.2*	x	-7.1%
O=c1oc(Nc2cccc(F)c2)nc2ccccc12	18.0*	0.0%	105.3*	-2.9%	5.8%
CC1(C)CC(=O)C/C(=N/NC(=O)COc2ccc3ccccc3c2Br)C1	1.2	17.3%	-25.1	x	-6.0%
CC(=O)c1cccc(NC(=O)c2ccc(CN3CCc4ccccc4C3)cc2)c1	12.5*	1.8%	29.4	-10.7%	1.6%
C/C(=C\C(=O)c1ccccc1)Nc1ccc2c(c1)OCO2	37.1*	12.6%	50.0*	-25.2%	-2.4%
COc1ccc(COC(=O)N/N=C2/C[C@@H](O)[C@@H](O)[C@@H]3[C@@H]4C(=O)N(Cc5ccccc5)C(=O)[C@H]4CC[C@@H]23)cc1	x	x	x	2.0%[12.9 µM]	x
Nc1c(S(=O)(=O)O)cc(Nc2cccc(S(N)(=O)=O)c2)c2c1C(=O)c1ccccc1C2=O	x	-5.1%	x	x	x
Cc1ccc(-c2nc(-c3ccccn3)sc2CC(=O)O)cc1	-5.0	-1.0%	-1.6	0.8%	2.3%
COC[C@H]1OC=C[C@@H](OC)[C@@H]1OC	x	x	x	0.4%	x
SMILES	Cycloheximide cs	NS1 inh	Shiga inhibitor	FBPA Giardia inh	LmPK inhibitor
CCNc1nc(N)c(C(=O)c2ccc(Cl)s2)s1	44.1*	-48.9%	130.4*	3.5%	0.8%
Cc1ccc(CNC(=O)CNS(=O)(=O)c2ccc(Br)s2)cc1	3.1	14.0%	-13.6	6.3%	-3.3%
O=C(/C=C/Nc1ccccc1Oc1ccccc1)c1ccco1	51.5*	-6.2%	119.0*	-8.8%	-0.2%
CCC(C)NC(=O)C1CCC(CNS(=O)(=O)c2ccccc2)CC1 (configuration not stated)	-2.5	-2.4%	-3.0	9.9%	-0.3%
CCCC(C)(C)C(=O)Nc1ccc(Cl)cc1	2.1	x	-8.9	-6.4%	x
O=C(CSc1nc2ncccc2[nH]1)Nc1ccccc1-c1ccccc1	-5.0	-2.2%	-5.0	u	0.3%
COc1ccccc1C(=O)N=c1sc2c(C)ccc(OC)c2n1C	39.9*	3.1%	107.0*	-24.5%	-2.9%
O=C(CNC(=O)c1ccc(Br)o1)NCc1ccc(Cl)cc1Cl	-4.2	6.9%	-15.4	x	-7.2%
S=c1[nH]nc(-c2ccc(Cl)cc2)n1-c1cccnc1	-1.7	2.5%	-16.2	-3.6%	11.2µM*
S=C(S)N1CCCC1	x	-38.6%	x	12.6µM*	x
